Test systems include SR leukemia; RPMI-8226 leukemia; OVCAR-8 ovarian; OVCAR-5 ovarian; OVCAR-4 ovarian; SK-OV-3 ovarian; IGROV1 ovarian; OVCAR-3 ovarian; HS 578T breast; T-47D breast; BT-549 breast; MDA-MB-435 melanoma; SW-620 colon; MCF7 breast; HCT-116 colon; KM12 colon; NCI/ADR-RES ovarian; HCC-2998 colon.
Common to all, as to test: NCI-60 one-dose screen, 48 h (100 = growth as untreated, 0 = no growth, -100 = all killed)
Holding throughout (conditions): 10 µM unless noted

About 83,000 compounds went through this panel and 20% of them were active in at least one assay; those are over-represented in the sample as a whole.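 Method: cells in 96-well plates; compound added at one concentration; 48 h incubation; percent growth measured; values under 10 scored active.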 Unmarked numbers belong to inactive results. The source made the active and inactive calls.

With `O=C(Nc1cccc(Cl)c1)Nc1nc2ccc([N+](=O)[O-])cc2s1`, the growth was 2.1% (active) in the assay on SR leukemia; 3.45% (active) in the assay on RPMI-8226 leukemia; 7.34% (active) in the assay on OVCAR-8 ovarian; 26.5% in the assay with OVCAR-5 ovarian; 4.33% (active) with OVCAR-4 ovarian; -1.18% (active) with SK-OV-3 ovarian. The growth in the assay with IGROV1 ovarian is 14.8%; in the assay with OVCAR-3 ovarian, 9.51% (active); in the assay on HS 578T breast it was -5.35% (active); in the assay on T-47D breast, -11.7% (active); in the assay with BT-549 breast, -28.7% (active); with MDA-MB-435 melanoma it was -8.69% (active). The growth in the assay with SW-620 colon was 3.71% (active); with MCF7 breast, 4.68% (active); in the assay with HCT-116 colon it was 0.143% (active); with KM12 colon, 0.174% (active).
With `Cc1cc(O)c2c(c1)C(=O)C(c1c(C)cc3c(c1O)C(=O)C=CC3=O)=CC2=O`, the growth in the assay on SR leukemia was 11.1%; in the assay with RPMI-8226 leukemia it was 15.2%; in the assay on OVCAR-8 ovarian it was 82.5%; with OVCAR-5 ovarian, 117%; in the assay with OVCAR-4 ovarian, 86.3%; in the assay on SK-OV-3 ovarian, 89.2%. Further, the growth is 108% in the assay on IGROV1 ovarian; 23.4% in the assay with OVCAR-3 ovarian; 102% in the assay on HS 578T breast; 100% with NCI/ADR-RES ovarian; 21.9% with T-47D breast; 113% with BT-549 breast. In addition, the growth in the assay with SW-620 colon is 8.08% (active); in the assay with MCF7 breast, 49.9%; in the assay with HCT-116 colon, 72.8%; in the assay on HCC-2998 colon, 112%; with KM12 colon, 109%.
With `N/C(=N\OC(=O)CSc1nc2ccccc2s1)c1ccc2ccccc2c1`, the growth was 117% in the assay with SR leukemia; 110% in the assay on RPMI-8226 leukemia; 98.8% in the assay on OVCAR-8 ovarian; 98.9% in the assay with OVCAR-5 ovarian; 109% with OVCAR-4 ovarian; 101% in the assay with SK-OV-3 ovarian. Also, the growth was 97.3% in the assay with IGROV1 ovarian; 116% in the assay on OVCAR-3 ovarian; 105% in the assay with HS 578T breast; 97.7% in the assay on T-47D breast; 100% in the assay on BT-549 breast; 100% in the assay on SW-620 colon. The growth with MCF7 breast was 94.2%; in the assay with HCT-116 colon it was 103%; in the assay on HCC-2998 colon, 107%; in the assay with KM12 colon, 103%.
Regarding `O=C1C[C@@H](c2ccccc2)Oc2c(Cc3ccccc3O)c(O)c(Cc3cc(Cc4cc(Cc5ccccc5O)ccc4O)ccc3O)c(O)c21`, the growth with SR leukemia was 99.5%; in the assay on RPMI-8226 leukemia, 88%; with OVCAR-8 ovarian, 97.2%; with OVCAR-5 ovarian, 107%; in the assay with OVCAR-4 ovarian, 99.6%; in the assay on SK-OV-3 ovarian, 103%. In addition, the growth with IGROV1 ovarian was 82.6%; with OVCAR-3 ovarian, 96.4%; in the assay with HS 578T breast, 85.4%; in the assay with NCI/ADR-RES ovarian, 106%; in the assay with T-47D breast, 94%; with BT-549 breast, 104%. Besides, the growth in the assay with SW-620 colon was 99.3%; in the assay on HCT-116 colon it was 96.7%; with HCC-2998 colon, 106%; in the assay with KM12 colon it was 92.8%.
Turning to `O=C1c2c(O)cc(O)cc2O[C@@H](c2ccc(O)cc2)[C@@H]1c1c(O)cc(O)c2c(=O)cc(-c3ccc(O)c(O)c3)oc12`, the growth was 103% in the assay on SR leukemia; 100% in the assay with RPMI-8226 leukemia; 101% in the assay with OVCAR-8 ovarian; 98.6% in the assay on OVCAR-5 ovarian; 97.8% in the assay on OVCAR-4 ovarian; 86.5% with SK-OV-3 ovarian. The growth is 101% with IGROV1 ovarian; 106% with OVCAR-3 ovarian; 102% in the assay on HS 578T breast; 95.7% with NCI/ADR-RES ovarian; 105% in the assay on T-47D breast; 98.3% in the assay on BT-549 breast. The growth in the assay with MDA-MB-435 melanoma was 110%; in the assay with SW-620 colon it was 107%; in the assay with HCT-116 colon it was 100%; in the assay with HCC-2998 colon it was 111%; in the assay on KM12 colon it was 97.1%.
`C=C(C)[C@@H]1CC[C@]2(C(=O)NCCCN(CCC#N)CCC#N)CC[C@]3(C)[C@H](CC[C@@H]4[C@@]5(C)CCC(=O)C(C)(C)[C@@H]5CC[C@]43C)[C@@H]12`: the growth in the assay on SR leukemia was 95.7%; with RPMI-8226 leukemia, 103%; in the assay on OVCAR-8 ovarian, 105%; in the assay with OVCAR-5 ovarian, 103%; in the assay on OVCAR-4 ovarian, 105%; in the assay on SK-OV-3 ovarian it was 104%. Besides, the growth in the assay on IGROV1 ovarian was 112%; with OVCAR-3 ovarian it was 118%; with HS 578T breast, 105%; in the assay on NCI/ADR-RES ovarian, 102%; in the assay on T-47D breast, 91.2%; in the assay on BT-549 breast, 118%. Besides, the growth in the assay with MDA-MB-435 melanoma was 101%; with SW-620 colon, 100%; in the assay with HCT-116 colon it was 97.1%; with HCC-2998 colon, 104%; in the assay on KM12 colon it was 95.9%.
With `O=C(COc1ccc(C2SCC(=O)N2c2ccc(F)cc2)cc1)c1ccccc1` (centres undefined), the growth in the assay with SR leukemia is 65.1%; in the assay with RPMI-8226 leukemia, 87.4%; in the assay with OVCAR-8 ovarian, 94.4%; in the assay on OVCAR-5 ovarian, 107%; in the assay on OVCAR-4 ovarian, 110%; with SK-OV-3 ovarian it was 112%. The growth was 86.2% in the assay with IGROV1 ovarian; 114% with OVCAR-3 ovarian; 96.7% in the assay with HS 578T breast; 89.8% in the assay with T-47D breast; 93.4% in the assay with BT-549 breast; 116% with SW-620 colon. Further, the growth in the assay on MCF7 breast is 81.7%; in the assay with HCT-116 colon, 94.3%; with HCC-2998 colon, 106%; in the assay with KM12 colon, 92.4%.
For the compound `Oc1ccc(CSc2nnc(-c3ccccc3)n2-c2ccccc2)c2cccnc12`, the growth with SR leukemia is 33.6%; with RPMI-8226 leukemia it was 10.9%; with OVCAR-8 ovarian, 16.8%; with OVCAR-5 ovarian, 43.7%; in the assay on OVCAR-4 ovarian, 15.8%; in the assay on SK-OV-3 ovarian it was 9.62% (active). Moreover, the growth in the assay on IGROV1 ovarian is 9.4% (active); with OVCAR-3 ovarian, 6.38% (active); in the assay with HS 578T breast it was 9.17% (active); with T-47D breast, 10.1%; in the assay on BT-549 breast it was 25.2%; in the assay on MDA-MB-435 melanoma, 13.9%. The growth in the assay on SW-620 colon is 11.6%; in the assay with MCF7 breast, 3.8% (active); with HCT-116 colon it was 10.8%; in the assay on HCC-2998 colon, 26.9%; in the assay on KM12 colon, 14.1%.
Consider `Oc1ccc(CSc2nnc(-c3cnccn3)n2-c2ccccc2)c2cccnc12`, for which the growth in the assay with SR leukemia is 42.1%; in the assay with RPMI-8226 leukemia, 29.1%; in the assay with OVCAR-8 ovarian, 23.1%; in the assay on OVCAR-5 ovarian it was 50.3%; in the assay with OVCAR-4 ovarian, 16.5%; with SK-OV-3 ovarian, 21.1%. Moreover, the growth is 16.3% in the assay with IGROV1 ovarian; 14.8% in the assay with OVCAR-3 ovarian; 29.4% with HS 578T breast; 10.9% in the assay on NCI/ADR-RES ovarian; 7.38% (active) in the assay with T-47D breast; 41.8% with BT-549 breast. For the same compound, the growth was 23.4% in the assay on MDA-MB-435 melanoma; 23.8% in the assay on SW-620 colon; 19.3% in the assay on HCT-116 colon; 42.1% with HCC-2998 colon; 18.9% in the assay on KM12 colon.

These data come from PubChem BioAssay (NCI).
